Assay outcomes (PubChem BioAssay)
hcDAF12 agonist – H. contortus DAF-12 activation, primary screen; HEK293 hcDAF-12 lit1-tk-luc reporter, luminescence; 0% DMSO, 100% Δ7-dafachronic acid; activation, % at 6.8 µM; actives 1.4% (n = 370,000); AID 652067;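 active = activation above the mean of all tested compounds plus 3 SD, cut at about 5.5% in these data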;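 also: 100% = response to 3 µM Δ7-dafachronic acid high control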
SMARCA2 act – increases SMARCA2 function in MMTV reporter cells. MG213 cells, MMTV-luciferase reporter, dexamethasone, overnight. activation, % at 9.1 µM. actives 1% (n = 370,000). AID 652017; in the data active = activation above about 7.8%;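 also: 0% = vehicle wells and 100% = reference activator wells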
hgDAF12 agonist – hgDAF-12 agonism, primary luciferase screen | HEK293 GAL4-hgDAF12 UAS-luciferase reporter, agonist luminescence; normalized to butyrate control | activation, % at 6.8 µM | AID 687014 | actives 1.8% (n = 370,000);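 active = activation above a cutoff set at the mean of all screened compounds plus 3 SD, cut at about 10% in these data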;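 also: 0% = DMSO wells and 100% = sodium butyrate wells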
ssDAF-12 act – S. stercoralis DAF-12 activation, primary screen; HEK293 ssDAF-12/GRIP1 lit1-tk-luc reporter, luminescence; % of 3 µM dafachronic acid response; activation, % at 6.8 µM; actives 1% (n = 370,000);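 active = activation above the mean over all tested compounds plus 3 SD, cut at about 0.9% in these data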;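 also: 0% = DMSO-only wells and 100% = 3 µM delta7-dafachronic acid wells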
DAX1 inh-1 – DAX1 (NR0B1) inhibition, primary screen. inhibition, % at 6.8 µM. actives 1.1% (n = 370,000). HEK293T StAR-luciferase reporter, SF-1/DAX-1 repression relief;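 active = inhibition above the mean over all tested compounds plus 3 SD, cut at about 3.6% in these data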;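 also: 0% = DAX-1 cells with DMSO and 100% = cells lacking DAX-1 with DMSO; higher inhibition means more luminescence from relief of DAX-1 repression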
DAX1 inh-2 – NR0B1 (DAX1) inhibition | inhibition, % at 6.75 µM | HEK293 Gal4-DAX1 luciferase reporter, luminescence | actives 0.99% (n = 340,000) | AID 504766;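 active = inhibition above the mean over all tested compounds plus 3 SD, cut at about 4.2% in these data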;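 also: 0% = DAX1-transfected cells with DMSO and 100% = empty-vector control cells with DMSO; inhibition shows as a rise in luminescence from relieved DAX1 repression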
Target sequence (P51843 207-470 limits assumed): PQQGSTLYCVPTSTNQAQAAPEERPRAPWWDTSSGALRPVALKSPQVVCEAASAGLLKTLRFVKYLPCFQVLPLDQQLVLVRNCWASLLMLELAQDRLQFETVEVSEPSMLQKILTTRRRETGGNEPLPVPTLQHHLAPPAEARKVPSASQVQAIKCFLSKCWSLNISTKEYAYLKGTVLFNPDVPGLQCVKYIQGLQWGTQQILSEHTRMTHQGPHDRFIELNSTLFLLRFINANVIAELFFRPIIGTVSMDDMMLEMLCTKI
SMARCA2 conf – SMARCA2 activation, confirmation screen | MG213 cells, MMTV-luciferase with dexamethasone, luminescence, overnight; MG213 cells expressing E1A, Rb sequestered; DMSO wells 0%, reference activator 100% | actives 30% (n = 3,500) | activation, % at 9.1 µM | shares compounds with SMARCA2 act;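 active = activation above its plate's cutoff, the mean activation of tested wells plus 3 SD, cut at about 7.9% in these data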
GAL4-VP16 Luc – activates GAL4-VP16 luciferase, flagging SMARCA2 activator hits. shares compounds with SMARCA2 act. HEK293 GAL4-VP16 pG5luc reporter, luciferase luminescence; scaled: DMSO wells 0%, SAHA wells 100%. activation, % at 9.1 µM. actives 41% (n = 3,500). AID 686939;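 active = activation above the solvent-only control well mean plus 3 SD, averaged across control plates, cut at about 5.2% in these data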
Starred values were filed as active, the others as inactive; x = no result given. In the library only some 4.8% were active in any assay of this set; here they are far more common.

SMILES | hcDAF12 agonist | SMARCA2 act | hgDAF12 agonist | ssDAF-12 act | DAX1 inh-1 | DAX1 inh-2 | SMARCA2 conf | GAL4-VP16 Luc
CCOC(=O)C1CCN(C(=O)c2ccc(OC)cc2OC)CC1 | -1 | -1 | -2 | -2 | 0 | 1 | x | x
Cc1cc(N2CCOCC2)nc2ccc(NC(=O)CCC(=O)N3CCN(c4ccccc4)CC3)cc12 | 0 | 8.2* | 3 | -1 | 0 | 0 | 2 | 5.4*
COc1ccc(NC(=S)N2CCC(C(O)(c3ccccc3)c3ccccc3)CC2)cc1 | -2 | -1 | 0 | 0 | 0 | 0 | x | x
O=C(NCc1ccc(Cl)cc1)c1cccc(NC2=NC3CS(=O)(=O)CC3S2)c1 (centres undefined) | 1 | -3 | -2 | -1 | 1 | 0 | x | x
COc1ccc(C2CC(c3ccccc3)=NN2S(=O)(=O)c2ccccc2)c(OC)c1 (centres undefined) | 1 | -3 | 1 | -1 | 0 | 2 | x | x
COc1ccc(C(NC(=O)c2ccco2)c2ccc(OC)c(OC)c2)cc1OC | -3 | 9.0* | 0 | -1 | 0 | -2 | -1 | 1
Cc1cn([C@H]2C[C@H](O)[C@@H](/C=C/C(=O)NCc3ccco3)O2)c(=O)[nH]c1=O | 2 | 10* | 6 | 0 | -1 | x | -1 | 1
Cc1ccc(NC(=O)CSc2nnc(-c3cnccn3)n2Cc2ccco2)cc1 | -3 | 23* | -4 | -1 | -1 | 0 | -4 | 0
CCOC(=O)c1[nH]c2cc(OC)c(OC)cc2c1NC(=O)c1nonc1C | 0 | 9.9* | 4 | -2 | -1 | 0 | -2 | -2
Cc1ccc(NC(=O)OC(C)CNC(=O)Oc2cccc(C)c2)cc1 (centres undefined) | 0 | 11* | 7 | -1 | 2 | 2 | 8.0* | 5
Nc1[nH]c2cc(C(F)(F)F)ccc2c1C(=O)NC1CCCCC1 | 5 | 0 | 2 | 1 | -1 | x | x | x
Cc1cc(C)c2nc(-n3nc(C)cc3N)cc(C)c2c1 | 5.7* | 10* | 7 | 0 | 1 | 1 | 8.2* | 6.2*
Cc1ccc(Nc2cccccc2=O)cc1 | 1 | 9.3* | 7 | -1 | 3 | 3 | 7 | 8.4*
C=CCn1c(=O)c2ccccc2n2c(SCC(=O)O)nnc12 | 2 | -1 | 1 | -1 | 1 | 0 | x | x
C=C1C(=O)[C@]23C[C@H]1CCC2[C@]1(C)C(=O)CC[C@@](C)(C(=O)O)C1C[C@@H]3O (some centres undefined) | -1 | 31* | -1 | -1 | 3 | x | 47* | 0
CC(C)(C)c1ccc(C(=O)NCC(=O)NCc2ccccn2)cc1 | 1 | 8.4* | 0 | -1 | 1 | -1 | 1 | 2
CCn1cc(Br)c(C(=O)Nc2cccc(SC)c2)n1 | 2 | 8.0* | 6 | -1 | 0 | 0 | 4 | 4
Nc1cc(N)nc(SCCc2ccccc2)n1 | 0 | 9.5* | 4 | -1 | 0 | 0 | 3 | 1
CCC(=O)c1ccc(OCC(=O)NNC(=O)c2cc(C)oc2C)cc1 | 3 | 0 | -2 | -1 | 0 | 1 | x | x
Nc1nc(CSc2ncccn2)nc(Nc2ccccc2)n1 | 4 | 2 | 10 | 0 | 3 | 2 | x | x
NC(=O)C1CCN(C(=O)c2ccc([N+](=O)[O-])cc2NC(=O)c2cccs2)CC1 | 0 | 1 | -1 | -1 | 0 | -1 | x | x
O=C(/C=C/Nc1ccc(F)c(Cl)c1)c1ccccc1 | 6.3* | 9.3* | 6 | 0 | 2 | 2 | 7 | 13*
Cc1ccc(Nc2nc(N)nc(CC#N)n2)cc1 | 3 | 12* | 4 | -1 | 1 | 2 | 8 | 6.6*
Cc1ccc(NC(=O)CSc2cccc[n+]2[O-])c([N+](=O)[O-])c1 | 1 | 8.4* | -3 | -2 | 0 | 1 | 0 | 1
CCCCC[C@H](C)N1C[C@@H](COCc2ccccc2)Oc2cc(N3CCC[C@H]3COC)ccc2S1(=O)=O | 0 | 4 | 2 | 0 | 0 | x | x | x
SMILES | hcDAF12 agonist | SMARCA2 act | hgDAF12 agonist | ssDAF-12 act | DAX1 inh-1 | DAX1 inh-2 | SMARCA2 conf | GAL4-VP16 Luc
O=C(c1ccccc1)c1ccc(OCCCCN2CCCCC2)cc1 | -2 | -3 | 2 | -1 | 0 | 0 | x | x
Cc1cccc(NC(=O)Cn2c(=O)oc3ccccc32)c1 | -1 | 8.8* | 1 | 0 | 0 | 0 | -3 | 1
Cc1cccc(NC(=O)CN2C(=O)N/C(=C/c3ccc(C)o3)C2=O)c1 | -2 | 9.1* | -1 | -1 | 1 | 3 | 2 | 1
O=C(/C=C/c1ccc(O)c(O)c1)c1ccccc1O | 1 | 7 | 9 | 0 | 1 | 0 | x | x
COC(=O)C(/C=N/OCc1ccc([N+](=O)[O-])cc1)NC(=O)c1cccc(Cl)c1 (centres undefined) | 0 | 0 | 1 | 0 | 0 | 0 | x | x
c1ccc(Cn2ccc3ccc(-c4ccc5ccn(Cc6ccc7ccccc7c6)c5c4)cc32)cc1 | -1 | 4 | 4 | 0 | 0 | x | x | x
CCOC(=O)C1CCCN(C(=O)c2ccc(OC)cc2OC)CC1 (centres undefined) | 2 | 10* | 1 | -2 | 0 | x | 1 | 0
COc1ccc(S(=O)(=O)N2CCN(C(=O)Cc3cccs3)CC2)cc1 | 2 | 9.5* | 0 | -1 | 0 | 1 | 0 | 1
NC(=O)c1ccccc1NS(=O)(=O)c1cccs1 | 2 | -2 | 2 | -1 | 0 | 0 | x | x
Oc1ccc(/C=N/N2CCN(c3ccccn3)CC2)cc1 | -1 | 2 | 6 | -1 | 0 | 2 | x | x
O=C(C=Cc1ccccc1)c1cccs1 | -2 | 1 | -1 | -1 | -2 | 0 | x | x
CC(=O)Oc1ccc(C2=Cc3ccc(OC(C)=O)cc3OC2C)cc1 (centres undefined) | 0 | 8.2* | 0 | -1 | -2 | -1 | 8.0* | 6.5*
COc1ccc(C2Nc3ccccc3C(=O)N2c2ccc(C)cc2)cc1Cn1nc(C)c([N+](=O)[O-])c1C (centres undefined) | 0 | 3 | 4 | 0 | 2 | 2 | x | x
O=C(NCC1CCCO1)c1sc2cc(Cl)ccc2c1Cl (centres undefined) | 2 | 10* | 7 | -1 | 1 | -1 | 8.4* | 9.4*
